# A selection: hits, their analogues and other compounds. The true share with any hit is near 6.5%.
# Vaccinia Venus: qHTS for Stage-Specific Inhibitors of Vaccinia Orthopoxvirus: Venus Reporter Primary qHTS. Vaccinia virus Venus reporter expression, fluorescence. Potency, µM (series often up to 36.5 µM), for inactives: at the highest dose activity change, negative = inhibition, most hits filed as inhibitors. AID 720580, 2013. 0.46% of 330,000 active; calls by dose curve; tested in A549 cells; further: potency means the concentration at half of the fitted maximal effect; nearly all actives have a fitted effect of over 30% in size
# FMDV antiviral: High Throughput Screening for Foot and Mouth Disease Virus Antivirals. FMDV antiviral cell-based qHTS. Potency, µM (top dose mostly 57.9 µM), inactives show at the top dose activity change, negative = inhibition, usual class: inhibitors. 1.2% of 410,000 active; calls by dose curve; tested in HEK293T cells; further: read-out not given here; potency means the concentration at half of the fitted maximal effect; nearly all actives have a fitted effect of over 45% in size
# Marburg entry inh: qHTS for inhibitors of binding or entry into cells for Marburg Virus | Potency, µM (titrated, usually from 37.8 µM), without a hit: at the highest dose activity change, negative = inhibition, most hits filed as inhibitors | 1.8% of 300,000 active | Marburg virus pseudotyped entry inhibition, cell reporter; calls by dose curve; tested in HEK293 cells; further: potency means the concentration at half of the fitted maximal effect
# Vaccinia mCherry: qHTS for Stage-Specific Inhibitors of Vaccinia Orthopoxvirus: mCherry Reporter Primary qHTS; Vaccinia virus mCherry reporter infection, fluorescence; AID 720579, 2013; Potency, µM (series often up to 36.5 µM), for the others: at the highest dose activity change, negative = inhibition, usual class: inhibitors; 0.63% of 310,000 active; calls by dose curve; tested in A549 cells; further: potency means the concentration at half of the fitted maximal effect; nearly all actives have a fitted effect of over 35% in size
# HCMV antiviral: qHTS Assay for inhibitors of the human cytomegalovirus (HCMV) | HFF cells, HCMV-luciferase reporter, 72 h; stronger effect = lower value | activity change, negative = inhibition, % at 57.5 µM | 4.5% of 410,000 active; in the data active means activity change below about -60%; inconclusive means no clear call, values can overlap the other calls; inactive means above about -39%
#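 HFF cells seeded 16 h at 37C, treated with compounds, infected with luciferase-reporter HCMV at MOI 1 PFU/cell; luciferase read at 72 h post infection, normalized to buffer-only and Salinomycin controls.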
# LASV entry inh: qHTS for Inhibitors of binding or entry into cells for Lassa Virus | Lassa virus pseudotype entry inhibition, cell reporter | Potency, µM (titrated, usually from 37.9 µM), for inactives: top-dose activity change, negative = inhibition, hits mostly inhibitors | 1.2% of 300,000 active; calls by dose curve; tested in HEK293 cells; further: potency means the concentration at half of the fitted maximal effect; nearly all actives have a fitted effect of over 50% in size
# Starred values were filed as active, the others as inactive; i = inactive; ? = inconclusive; nt = no result shown; [ ] = dose if it differs, or a comment. On the % scale 0 is the no-effect control and ±100 the full control effect.
SMILES,Vaccinia Venus,FMDV antiviral,Marburg entry inh,Vaccinia mCherry,HCMV antiviral,LASV entry inh
Cc1cc(N/N=C/c2cccc(F)c2)nc(NCc2ccccc2)n1,?,6%,16µM*,?,8,?
CCC(c1nnnn1CCc1ccccc1)N(Cc1ccco1)Cc1cc2c(C)ccc(C)c2[nH]c1=O (stereo not drawn),?,1%,14µM*,nt,-33,?
COc1ccc(S(=O)(=O)NCc2ccncc2)cc1NC(=O)c1ccccc1F,nt,34%,nt,nt,-88*,nt
COc1cc(-c2ccc(C)cc2)cc2c1OCCN(C(=O)CCn1ccc(C)n1)C2,-8%,-16%,nt,-18%,nt,nt
Nc1nc(CN2CCN(c3ccccn3)CC2)nc(Nc2ccc(F)cc2)n1,nt,?,2.6µM*,nt,11,?
Cc1sc2nc(C3CC3)nc(N3CCN(C(=O)c4ccc(Cl)cc4)CC3)c2c1C,-13%,?,?,-25%,-21,?
CCOC(=O)c1cc(NC(=O)c2ccc(C)cc2)c(=O)n2c1oc1ccccc12,-2%,-1%,-4%[46.1 µM],-2%,-5,8%[46.1 µM]
COc1ccc(-c2cn3c(C)c(C(=O)N4CCCc5ccccc54)sc3n2)cc1,?,?,nt,10µM*,?,nt
CN(C(=S)NC(=O)/C=C/c1ccc(F)cc1)C1CCCCC1,-12%,7%,1%,i,-76*,-1%
CCOc1ccc(-c2cc(C)[n+](CCN3CCOCC3)c(-c3ccc(OCC)cc3)c2)cc1,-2%,?,?,-25%,-82*,-27%
COc1cccc(CN2CCOc3ccc(CN4C[C@@H](C)O[C@@H](C)C4)cc3C2)c1OC,-13%,-5%,nt,i,nt,nt
COCCNC(=O)[C@@]1(Sc2ccc(OC)cc2)CC(=O)N[C@@H]1c1ccc(OC)cc1,nt,nt,nt,nt,-12,nt
Brc1cccc(-c2nnc(SCc3nc4ccccc4[nH]3)o2)c1,?,?,-3%,10µM*,2,-1%
CC(C)(C)C(=O)Nc1ccc(-c2nc3ccccc3c(=O)o2)cc1,-18%,4.5µM*,?,-3%,-64*,?
O=C(N/N=C\c1ccccc1O)c1ccccc1O,nt,-7%,nt,nt,nt,nt
O=c1c([N+](=O)[O-])c(N2CCOCC2)c2ccccc2n1Cc1ccccc1,-13%,?,-2%[46.1 µM],-22%,-67*,?
CN(C)c1cc(NC(=O)CNC(C)(C)CC(C)(C)C)c2ccccc2n1,-8%,-26%,?,-12%,-60*,?
COc1ccc(N(CC(=O)Nc2ccccc2OC)S(=O)(=O)c2ccc(NC(C)=O)cc2)cc1,?,0%,?,-26%,?,3.2µM*
CCn1c(/C(C#N)=N/O)nc2ccccc21,-17%,0%,-5%,-6%,-6,1%
CCOc1ccc(S(=O)(=O)n2cnc3cc(C)c(C)cc32)cc1,?,?,21µM*,?,-86*,?
O=C(CCC1CCCN(C(=O)c2ccc3[nH]ccc3c2)C1)N1CCN(c2ccccn2)CC1 (stereo not drawn),-18%,?,?,-2%,-83*,?
CCCOC(=O)Nc1nc(-c2ccc(C)cc2)c(C)s1,-7%,20%,0%[46.1 µM],i,?,11µM*
Nc1ccc(NC(=O)c2cc(Cl)ccc2O)c(Cl)c1,-6%,nt,nt,-10%,nt,nt
CN(C)c1nc(CN2CCCCC2c2cccnc2)nc2ccccc12 (stereo not drawn),-7%,-14%,nt,-16%,nt,nt
CC(Oc1cccc(Cl)c1)C(=O)Nc1ccc(S(=O)(=O)N(C)C2CCN(C)CC2)cc1 (stereo not drawn),?,-24%,?,11µM*,11,2%
SMILES,Vaccinia Venus,FMDV antiviral,Marburg entry inh,Vaccinia mCherry,HCMV antiviral,LASV entry inh
Cc1cnc(-n2ncc(C(=O)NCc3cccnc3)c2C)nc1-c1ccc(F)cc1,-29%,-26%,nt,?,nt,nt
COc1ccc(N2CCN(C(=O)CSc3n[nH]c(-c4ccccc4Cl)n3)CC2)cc1,-12%,-14%,nt,-11%,-9,23%[46.1 µM]
O=C(Nc1ccccc1F)C(=Cc1sc(N2CCOCC2)nc1-c1ccccc1)C(=O)Nc1ccccc1F,0%,0%,-5%[46.1 µM],i,-70*,2%
COc1cc(/C=C2/SC(=Nc3ccc(O)cc3)NC2=O)ccc1O,44%,-4%,nt,13µM*,-77*,nt
COCCCNCCOc1ccc(C(C)(C)c2ccccc2)cc1,-19%,-17%,16µM*,-23%,-25,?
COCCNC(=O)C1(C)CCCN(C(=O)c2c(F)ccc(C)c2F)C1 (stereo not drawn),-8%,-16%,nt,i,-64*,nt
CCC1CN(CC(=O)N(C)Cc2nc3ccccc3[nH]2)Cc2cc(OC)ccc2O1 (stereo not drawn),5%,15%,nt,-10%,nt,nt
COc1cc2c(cc1OC)CN(c1ccc3ccccc3n1)CC2,?,-23%,-19%[46.1 µM],?,-5,28%
CCOC(=O)c1c(NC(=O)COC(=O)c2ccccc2NC)sc(C(=O)N(C)C)c1C,-2%,25µM*,?,i,-12,?
O=C1NC(=Nc2cccc(O)c2)S/C1=C\c1cccc([N+](=O)[O-])c1,-21%,7%,16%,0%,-69*,21%
Cc1cc(=O)oc2c3c(cc(OCC(=O)NC(Cc4ccc(Cl)cc4)C(=O)O)c12)OC(C)(C)CC3 (stereo not drawn),-1%,-22%,nt,1%,11,nt
O=C(C=Cc1ccccc1)Nc1cccc(C(=O)NCc2ccccc2)c1,nt,nt,nt,nt,nt,11%[46.1 µM]
N=C(N)c1ccc(-c2ccc(-c3ccc(C(=N)N)cc3)o2)cc1,-17%,nt,nt,-19%,nt,nt
Fc1ccc(-c2csc(N3CCOCC3)n2)cc1,-1%,18%,?,?,38,5%[46.1 µM]
COc1ccc(-c2cc(C(F)(F)F)nc(S(=O)(=O)CCCC(=O)Nc3cc(C)on3)n2)cc1OC,-20%,13µM*,?,-21%,47,?
O=[N+]([O-])c1ccc(C[n+]2cccc3ccccc32)cc1,-9%,-2%,8%[46.1 µM],-18%,-10,14%
CCOC(=O)C1CCN(Cc2cnc(Oc3ccc(OC)cc3)s2)CC1,nt,-11%,-11%,nt,11,1.5µM*
CCOc1cc(C(c2c(C)[nH]n(-c3ccccc3)c2=O)c2c(C)[nH]n(-c3ccccc3)c2=O)ccc1O,-14%,?,nt,-18%,-105*,-2%[46.1 µM]
CC(C)=CCCC(C)=CCON=C1C[C@@H](O)[C@@H](O)[C@@H]2[C@H]3C(=O)N(Cc4ccc5c(c4)OCO5)C(=O)[C@@H]3CC[C@H]12,nt,nt,-17%[14.2 µM],nt,nt,?
COC(=O)C1CCCCN1Cc1nc(N2CCCN(C(C)=O)CC2)c2ccccc2n1 (stereo not drawn),-5%,-9%,nt,-8%,nt,nt
Cc1c(C(=O)OCc2ccccc2)[nH]c2c1C(=O)CC(c1ccc(Cl)cc1)C2 (stereo not drawn),-7%[7.34 µM],-11%,-30%[46.1 µM],-6%[7.34 µM],-69*,-10%[46.1 µM]

# Source: PubChem BioAssay
